{"source": "ChEMBL document CHEMBL4513216", "about": "“Probing the Open Global Health Chemical Diversity Library for Multistage-Active Starting Points for Next-Generation Antimalarials” (ACS Infect Dis, 2020)", "note": "Among all 69,000 compounds or so, about 8,600 (12%) showed an effect of 50% or more. The list comes from a sample in which strong results are over-represented; it also holds similar structures and randomly drawn compounds.", "data": [{"test_system": "Plasmodium berghei", "test": "Screen against P. berghei liver stage (PbLuc), transformed with Luciferase, at 10uM", "assay_type": "functional, HepG2", "settings": "tested at 10 uM", "units": {"INHIBITION": "%"}, "values": [{"smiles": "Cc1nn(C)cc1CN(Cc1ccccn1)Cc1ccccc1Cl", "INHIBITION": 48}, {"smiles": "CCN1CCOC(CNCc2cnc(C(C)(C)C)s2)C1", "note": "(centres undefined)", "INHIBITION": 46.5}, {"smiles": "CCOCCN1CCN(Cc2nc(C)no2)CC1CC", "note": "(centres undefined)", "INHIBITION": 54.4}, {"smiles": "O=C1N(Cc2ccc(F)c(F)c2)CCCC12CCN(C1CCCCC1)C2", "note": "(centres undefined)", "INHIBITION": 81.7}, {"smiles": "COc1ccc(C(=O)NC2CC2)c(OC2CCN(CC3CC3)CC2)c1", "INHIBITION": 26.7}, {"smiles": "O=C(c1n[nH]c2c1CN(C1CCOC1)CC2)N1CCOCC1", "note": "(centres undefined)", "INHIBITION": 9.97}, {"smiles": "Cn1cc(CCN2CCOC(CNc3cccnn3)C2)cn1", "note": "(centres undefined)", "INHIBITION": -33.7}, {"smiles": "Cc1cc(C)n(CC(=O)N2CCCCC2CCc2cccs2)c(=O)n1", "note": "(centres undefined)", "INHIBITION": 31.2}, {"smiles": "CCCN(Cc1nc(-c2ccc(F)c(OC)c2)oc1C)CC1CCCO1", "note": "(centres undefined)", "INHIBITION": -12.1}, {"smiles": "COc1ccc(N2CCC(NC(=O)c3sccc3C)CC2)cc1", "INHIBITION": 45}, {"smiles": "O=C(c1cccs1)N1CCC2(CC1)CN(c1ccsc1)C(=O)CO2", "INHIBITION": 22.9}, {"smiles": "CN(CCC(F)(F)F)C(=O)c1nc(S(C)(=O)=O)n2ccccc12", "INHIBITION": 12.6}, {"smiles": "Fc1cccc(CN2C[C@@H]3COC[C@]3(COCc3ccncc3)C2)c1", "INHIBITION": 49.7}, {"smiles": "CN(Cc1noc(C(C)(C)C)n1)C1CCCN(c2cccnn2)C1", "note": "(centres undefined)", "INHIBITION": 66.2}, {"smiles": "Cc1ccsc1CNC(=O)c1ccc2c(c1)CCC(=O)N2", "INHIBITION": -20.8}, {"smiles": "CC(C)(C)C(=O)NCCCC(=O)NC(C)(C)c1ccc2c(c1)OCO2", "INHIBITION": 27.4}, {"smiles": "COc1cccc(CNC(=O)CCOc2ccccc2C)c1", "INHIBITION": 2.43}, {"smiles": "Cc1ccc(CN2CCc3ncnc(C4CC4)c3CC2)s1", "INHIBITION": 34.8}, {"smiles": "CCN(Cc1c(F)cccc1F)Cn1nc(C)c2c(C)onc2c1=O", "INHIBITION": 12.7}, {"smiles": "c1ncn(CC2CCCN2Cc2csc(C3CCCCC3)n2)n1", "note": "(centres undefined)", "INHIBITION": 23.5}, {"smiles": "Cc1cccc(CN2C[C@@H]3OCCN(S(=O)(=O)N(C)C)[C@@H]3C2)n1", "INHIBITION": 54.1}, {"smiles": "COC(=O)c1sc(NCc2ccc(N3CCC(O)CC3)c(F)c2)nc1Cl", "INHIBITION": 91.2}, {"smiles": "Cc1nc[nH]c1CN(C)Cc1cnn(-c2ccc(F)cc2)c1", "INHIBITION": -5.22}, {"smiles": "COc1ccccc1C(O)CNC(=O)Nc1ccccn1", "note": "(centres undefined)", "INHIBITION": 35.9}, {"smiles": "COc1cccc(CCC(=O)Nc2c(C)nn(C)c2C)c1OC", "INHIBITION": 31}, {"smiles": "CC(C)c1noc(-c2ccc(-n3cnc(C(=O)O)c3)nc2)n1", "INHIBITION": 2.49}, {"smiles": "OC12CCC(CC1)N(Cc1ccc(F)cc1)C2CN1CCOCC1", "note": "(centres undefined)", "INHIBITION": 9.36}, {"smiles": "CCOCCCNCc1cc2c(C)cc(C)cc2n2c(=O)n(C)nc12", "INHIBITION": 51.5}, {"smiles": "CS(=O)(=O)Cc1ccc(C(=O)N2CCCC(n3cncn3)C2)o1", "note": "(centres undefined)", "INHIBITION": 25.8}, {"smiles": "CCc1cc(C(=O)N2CCCC(c3[nH]ncc3S(C)(=O)=O)C2)no1", "note": "(centres undefined)", "INHIBITION": 24.8}, {"smiles": "c1cncc(OCc2noc3c2CN(Cc2ccoc2)CC3)c1", "INHIBITION": -3.95}, {"smiles": "Cc1nn(C)cc1-c1cc(C(F)F)nc(NC2CCCCC2)n1", "INHIBITION": 26.9}, {"smiles": "NC(=O)N1C[C@H](NC(=O)c2cscn2)[C@@H]2OCCC[C@@H]21", "INHIBITION": 60.2}, {"smiles": "Cc1ccc(CN2Cc3nccn3CC(CN(C)C)C2)s1", "note": "(centres undefined)", "INHIBITION": 64.9}, {"smiles": "Cc1cc(C)n(CC2CN(Cc3nc(C)c(C)o3)CCO2)n1", "note": "(centres undefined)", "INHIBITION": -47.6}, {"smiles": "CCC(O)Cn1nc(-c2ccc(C(=O)O)cc2)cc1-c1cccc(F)c1", "note": "(centres undefined)", "INHIBITION": 19.75}, {"smiles": "Cc1n[nH]c(C)c1-c1cnc(C2CCN(S(C)(=O)=O)CC2)cn1", "INHIBITION": 11.1}, {"smiles": "CCO[C@@H]1CO[C@@]2(CCCN(Cc3scnc3C)C2)C1", "INHIBITION": 5.14}, {"smiles": "O=C1CSC(c2ccncc2)c2c(n(C3CCOCC3)[nH]c2=O)N1", "note": "(centres undefined)", "INHIBITION": 52.1}, {"smiles": "CC(C)OCCOCc1cccc(NC(=O)NCc2ccccn2)c1", "INHIBITION": 0.139}, {"smiles": "CCOCC1CN(Cc2nccs2)Cc2nn(CC3CC3)cc21", "note": "(centres undefined)", "INHIBITION": 11.4}, {"smiles": "CC(C)(C)c1nccc(C2(c3ccccc3Cl)CCNCC2)n1", "INHIBITION": 72.8}, {"smiles": "Cc1nn(C)c(C)c1C1CCCN1C(=O)CCCNc1ncccn1", "note": "(centres undefined)", "INHIBITION": -16}, {"smiles": "CC(C)COC(C)C(=O)NCc1ccccc1Cn1ccnc1", "note": "(centres undefined)", "INHIBITION": 32.3}, {"smiles": "CCN(CC)C(CNCc1ccc(OC)c(F)c1)c1ccco1", "note": "(centres undefined)", "INHIBITION": -75}, {"smiles": "Cc1ccnn1CCC(=O)N1CCOC(CCc2ccccc2)C1", "note": "(centres undefined)", "INHIBITION": 44.3}, {"smiles": "Cc1nnc([C@@]23CCO[C@@H]2CCN(S(=O)(=O)c2cccnc2)C3)o1", "INHIBITION": -1.36}, {"smiles": "Cn1cc(CN2CCOC[C@H]2c2nc(C(C)(C)C)co2)c2ccccc21", "INHIBITION": 10}, {"smiles": "Cc1cnn(CC2CCCN2C(=O)c2c(F)cccc2Cl)c1", "note": "(centres undefined)", "INHIBITION": -59.4}, {"smiles": "COc1ccc(C[C@H]2CN(c3nnc(C)s3)CC[C@H]2OC)cc1", "INHIBITION": 61.9}, {"smiles": "COC(=O)CNC(=O)CCc1cc(Cl)cs1", "INHIBITION": 36.3}, {"smiles": "Cc1cnn(CCNCC(=O)N2CCN(c3ccccc3)CC2)c1", "INHIBITION": -3.48}, {"smiles": "CSc1cc2c(cc1NC(=O)NCC(=O)N(C)C)OCCO2", "INHIBITION": 35.9}, {"smiles": "CC(CC(=O)NCCNS(C)(=O)=O)C1CCCCC1", "note": "(centres undefined)", "INHIBITION": 44.5}]}]}
